Laboratory results taken from the supplement of paper PMC7724964.

T1: NUP98 730-880 Nucleoporin2 (domain begin residue: 730, domain end residue: 880), P52948
T1 chain: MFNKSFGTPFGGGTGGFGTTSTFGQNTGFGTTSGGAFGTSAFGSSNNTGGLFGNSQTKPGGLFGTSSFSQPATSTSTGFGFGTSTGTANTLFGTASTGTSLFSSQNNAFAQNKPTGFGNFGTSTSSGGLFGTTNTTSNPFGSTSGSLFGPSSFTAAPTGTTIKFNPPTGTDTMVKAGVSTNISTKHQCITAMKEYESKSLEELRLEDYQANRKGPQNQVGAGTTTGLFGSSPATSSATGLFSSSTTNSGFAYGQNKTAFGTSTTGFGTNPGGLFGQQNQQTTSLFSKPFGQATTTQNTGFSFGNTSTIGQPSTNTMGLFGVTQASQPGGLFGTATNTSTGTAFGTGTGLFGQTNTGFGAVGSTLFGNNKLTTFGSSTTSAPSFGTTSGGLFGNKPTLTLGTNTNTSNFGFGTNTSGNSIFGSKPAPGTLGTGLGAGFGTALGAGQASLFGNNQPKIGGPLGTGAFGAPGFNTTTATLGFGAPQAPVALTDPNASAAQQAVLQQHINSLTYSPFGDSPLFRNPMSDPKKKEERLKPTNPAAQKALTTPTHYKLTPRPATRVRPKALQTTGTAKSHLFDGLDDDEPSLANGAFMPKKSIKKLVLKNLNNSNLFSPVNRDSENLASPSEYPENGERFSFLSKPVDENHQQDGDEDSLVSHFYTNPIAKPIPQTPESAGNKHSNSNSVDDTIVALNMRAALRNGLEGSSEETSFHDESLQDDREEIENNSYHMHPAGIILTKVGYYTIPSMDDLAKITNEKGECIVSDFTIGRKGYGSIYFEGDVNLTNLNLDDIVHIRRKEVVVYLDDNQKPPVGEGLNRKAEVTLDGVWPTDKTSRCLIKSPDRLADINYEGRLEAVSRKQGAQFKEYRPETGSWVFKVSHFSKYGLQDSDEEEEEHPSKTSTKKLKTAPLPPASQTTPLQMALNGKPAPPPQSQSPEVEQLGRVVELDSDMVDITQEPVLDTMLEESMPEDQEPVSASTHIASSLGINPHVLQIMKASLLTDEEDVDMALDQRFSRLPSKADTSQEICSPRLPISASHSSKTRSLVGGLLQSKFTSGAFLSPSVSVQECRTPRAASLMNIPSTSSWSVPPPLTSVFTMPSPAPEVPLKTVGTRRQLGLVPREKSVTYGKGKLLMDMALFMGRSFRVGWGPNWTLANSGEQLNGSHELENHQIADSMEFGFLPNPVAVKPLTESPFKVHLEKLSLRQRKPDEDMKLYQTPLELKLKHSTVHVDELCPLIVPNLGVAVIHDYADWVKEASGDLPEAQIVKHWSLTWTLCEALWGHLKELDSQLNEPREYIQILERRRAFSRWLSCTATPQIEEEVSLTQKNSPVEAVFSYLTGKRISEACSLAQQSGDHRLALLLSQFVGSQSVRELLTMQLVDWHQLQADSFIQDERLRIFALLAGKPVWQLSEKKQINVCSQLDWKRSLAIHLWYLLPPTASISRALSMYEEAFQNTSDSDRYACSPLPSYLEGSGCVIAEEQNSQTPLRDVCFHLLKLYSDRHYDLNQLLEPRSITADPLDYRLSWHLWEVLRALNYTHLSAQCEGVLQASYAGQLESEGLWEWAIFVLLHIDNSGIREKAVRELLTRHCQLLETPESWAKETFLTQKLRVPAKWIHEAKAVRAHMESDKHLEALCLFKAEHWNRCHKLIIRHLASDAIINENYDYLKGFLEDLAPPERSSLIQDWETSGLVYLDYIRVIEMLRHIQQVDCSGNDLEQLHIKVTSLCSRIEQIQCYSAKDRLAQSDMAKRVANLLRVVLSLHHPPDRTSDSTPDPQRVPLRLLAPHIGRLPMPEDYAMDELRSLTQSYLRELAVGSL

T2: NR1H3 204-447 Hormone_recep (domain begin residue: 204, domain end residue: 447), Q13133
T2 chain: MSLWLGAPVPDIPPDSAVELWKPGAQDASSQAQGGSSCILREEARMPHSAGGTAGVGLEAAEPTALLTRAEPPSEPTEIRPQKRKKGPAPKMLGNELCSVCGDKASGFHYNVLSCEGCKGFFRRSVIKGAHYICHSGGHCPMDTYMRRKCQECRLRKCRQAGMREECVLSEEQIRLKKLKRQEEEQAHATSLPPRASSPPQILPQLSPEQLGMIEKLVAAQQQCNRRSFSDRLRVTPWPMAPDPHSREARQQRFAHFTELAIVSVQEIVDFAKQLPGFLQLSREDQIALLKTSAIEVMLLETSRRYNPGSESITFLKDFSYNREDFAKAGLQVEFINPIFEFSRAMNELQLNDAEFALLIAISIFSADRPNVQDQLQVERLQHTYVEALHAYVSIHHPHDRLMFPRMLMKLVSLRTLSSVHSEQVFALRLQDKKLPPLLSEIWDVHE

T3: NR4A3 356-626 Hormone_recep (domain begin residue: 356, domain end residue: 626), Q92570
T3 chain: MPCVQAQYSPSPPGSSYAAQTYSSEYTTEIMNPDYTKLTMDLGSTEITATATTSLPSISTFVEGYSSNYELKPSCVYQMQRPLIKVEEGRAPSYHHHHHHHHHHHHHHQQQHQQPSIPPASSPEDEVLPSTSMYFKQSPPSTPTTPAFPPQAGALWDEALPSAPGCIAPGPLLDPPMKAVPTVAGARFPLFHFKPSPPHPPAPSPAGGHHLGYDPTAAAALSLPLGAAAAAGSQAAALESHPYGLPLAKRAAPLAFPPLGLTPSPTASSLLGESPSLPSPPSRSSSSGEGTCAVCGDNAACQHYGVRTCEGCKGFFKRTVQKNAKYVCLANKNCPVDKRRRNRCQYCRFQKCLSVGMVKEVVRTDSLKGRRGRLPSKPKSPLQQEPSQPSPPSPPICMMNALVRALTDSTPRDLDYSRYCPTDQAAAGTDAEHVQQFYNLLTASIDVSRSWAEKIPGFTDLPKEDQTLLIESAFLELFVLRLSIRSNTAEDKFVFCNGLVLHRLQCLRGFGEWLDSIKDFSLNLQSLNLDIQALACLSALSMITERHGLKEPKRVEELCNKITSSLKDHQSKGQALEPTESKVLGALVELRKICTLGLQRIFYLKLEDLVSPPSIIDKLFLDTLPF

T4: NR2C1 355-603 Hormone_recep (domain begin residue: 355, domain end residue: 603), P13056
T4 chain: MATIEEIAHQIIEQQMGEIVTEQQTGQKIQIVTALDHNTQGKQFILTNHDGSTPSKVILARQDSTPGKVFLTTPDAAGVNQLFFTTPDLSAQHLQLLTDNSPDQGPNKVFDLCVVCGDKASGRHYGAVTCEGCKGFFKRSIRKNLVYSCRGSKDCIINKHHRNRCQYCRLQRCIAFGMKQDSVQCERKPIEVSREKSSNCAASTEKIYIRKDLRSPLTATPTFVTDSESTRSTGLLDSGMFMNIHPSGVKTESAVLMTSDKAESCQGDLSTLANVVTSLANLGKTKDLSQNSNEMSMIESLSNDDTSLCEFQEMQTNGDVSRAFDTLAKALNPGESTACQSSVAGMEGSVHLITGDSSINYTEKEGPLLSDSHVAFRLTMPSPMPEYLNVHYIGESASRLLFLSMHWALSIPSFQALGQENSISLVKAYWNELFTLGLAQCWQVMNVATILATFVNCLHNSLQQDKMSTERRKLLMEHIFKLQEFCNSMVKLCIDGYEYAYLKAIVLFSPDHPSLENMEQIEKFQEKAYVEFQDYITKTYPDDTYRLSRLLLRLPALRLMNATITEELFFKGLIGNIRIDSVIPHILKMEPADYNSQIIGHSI

T5: NXT1 1-140 NTF2 (domain begin residue: 1, domain end residue: 140), Q9UKK6
T5 chain: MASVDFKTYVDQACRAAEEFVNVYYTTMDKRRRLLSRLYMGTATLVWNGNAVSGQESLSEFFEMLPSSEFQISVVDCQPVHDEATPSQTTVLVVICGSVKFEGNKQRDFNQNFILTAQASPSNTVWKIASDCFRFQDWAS

T6: NR4A2 327-598 Hormone_recep (domain begin residue: 327, domain end residue: 598), P43354
T6 chain: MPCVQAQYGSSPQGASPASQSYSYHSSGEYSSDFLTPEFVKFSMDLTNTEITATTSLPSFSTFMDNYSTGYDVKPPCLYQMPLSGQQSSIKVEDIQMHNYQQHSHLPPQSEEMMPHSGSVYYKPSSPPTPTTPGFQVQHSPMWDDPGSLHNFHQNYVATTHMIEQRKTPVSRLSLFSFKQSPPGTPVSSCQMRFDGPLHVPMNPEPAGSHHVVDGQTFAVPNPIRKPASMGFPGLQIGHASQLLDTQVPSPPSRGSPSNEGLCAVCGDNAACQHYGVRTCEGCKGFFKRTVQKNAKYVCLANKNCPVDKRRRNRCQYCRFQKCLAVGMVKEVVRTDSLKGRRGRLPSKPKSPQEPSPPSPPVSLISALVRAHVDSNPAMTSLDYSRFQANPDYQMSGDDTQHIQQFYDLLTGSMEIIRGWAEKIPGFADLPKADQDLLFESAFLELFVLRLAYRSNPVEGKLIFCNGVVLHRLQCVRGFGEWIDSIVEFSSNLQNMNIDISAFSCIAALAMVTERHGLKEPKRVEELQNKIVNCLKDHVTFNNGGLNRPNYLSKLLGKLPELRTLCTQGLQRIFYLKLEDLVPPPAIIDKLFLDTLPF

T7: NR1H4 256-474 Hormone_recep (domain begin residue: 256, domain end residue: 474), Q96RI1
T7 chain: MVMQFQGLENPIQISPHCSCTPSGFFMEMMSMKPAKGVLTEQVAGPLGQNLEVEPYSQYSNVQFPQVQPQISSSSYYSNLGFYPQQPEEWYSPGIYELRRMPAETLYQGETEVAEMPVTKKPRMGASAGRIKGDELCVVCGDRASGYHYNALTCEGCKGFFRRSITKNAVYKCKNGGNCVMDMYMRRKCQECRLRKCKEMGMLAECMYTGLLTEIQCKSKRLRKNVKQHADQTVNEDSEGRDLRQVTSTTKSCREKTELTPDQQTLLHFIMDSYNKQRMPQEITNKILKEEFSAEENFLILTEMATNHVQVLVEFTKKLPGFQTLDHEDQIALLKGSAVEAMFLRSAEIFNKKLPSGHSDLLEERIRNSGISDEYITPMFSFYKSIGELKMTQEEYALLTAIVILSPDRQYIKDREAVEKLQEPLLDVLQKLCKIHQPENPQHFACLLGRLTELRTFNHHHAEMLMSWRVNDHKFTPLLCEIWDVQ


Target: T1, NUP98 730-880 Nucleoporin2 (domain …
Assay: phage ELISA signal ratio (GST-PRM binding over GST background); higher = stronger binding of peptide-phage to the PRM
Procedure, shortened: (§1)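 An M13 phage library with randomized hexadecapeptides on the gene-8 major coat protein, each peptide lacking cysteine and flanked by glycine, was selected for five rounds against human peptide recognition domains fused to the C-terminus of glutathione S-transferase (GST) and expressed in 96-well plates. Approximately 48 clones from rounds 4 and 5 went to phage ELISA. The reported value is the ELISA signal on the GST-domain fusion over the signal on GST alone, and positive clones were sequenced.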

Row | Binder | phage ELISA signal ratio
1 | WVGNNDWENEWPWVIL | 7.89
2 | QGWMPWDPQDLDWWVG | 7.31
3 | WFGWDAQMTEQEDELW | 5.91

target: NXF1 565-619 TAP_C (domain begin residue: 565, domain end residue: 619); assay: as above
Procedure, shortened: as §1

Row | Binder | phage ELISA signal ratio
4 | DIPFSFQWSTDMHPVS | 6.7
5 | VVQIEGFDFQWKPEWF | 13.2
6 | GIPYPDFNWENISTLV | 6.41
7 | GDFGPDWFSFAWTEEM | 13.4
8 | MAGPESLNFSWDYIMN | 13.4

Target: T2, NR1H3 204-447 Hormone_recep (domain …
Assay: as above
Procedure, shortened: as §1

Row | Binder | phage ELISA signal ratio
9 | SADSMYPELDWLVWAM | 10
10 | QEWQAWMLSMEEGEMM | 15.5

Target: T3, NR4A3 356-626 Hormone_recep (domain …
Assay: as above
Procedure, shortened: as §1

Row | Binder | phage ELISA signal ratio
11 | QQEPWWWMDWDFQQAE | 4.47

Target: T4, NR2C1 355-603 Hormone_recep (domain …
Assay: as above
Procedure, shortened: as §1

Row | Binder | phage ELISA signal ratio
12 | AAPGSWDYSLLEFHYL | 3.03
13 | NQWGPYWSFSFVPMDW | 8.51
14 | TELPPLPYAWQDYAHW | 24.8
15 | WGPFLSFQYAVDPTQE | 19.1

Target: T5, NXT1 1-140 NTF2 (domain begin residue: …
Assay: as above
Procedure, shortened: as §1

Row | Binder | phage ELISA signal ratio
16 | QYNFLWEHLVQPRPAT | 16.1
17 | EQKQTDSFYWIWQHLD | 3.56

target: PABPC1 544-623 PABP (domain begin residue: 544, domain end residue: 623); assay: as above
Procedure, shortened: as §1

Row | Binder | phage ELISA signal ratio
18 | LPGEYNMMEWRQAVMG | 3.49

Target: T6, NR4A2 327-598 Hormone_recep (domain …
Assay: as above
Procedure, shortened: as §1

Row | Binder | phage ELISA signal ratio
19 | QTMQRQWLDILLSLEL | 20.2
20 | SPFDFWPLQSWWFKTM | 9.75
21 | AFKQLMFHVIGEEYSV | 30.5

Target: T7, NR1H4 256-474 Hormone_recep (domain …
Assay: as above
Procedure, shortened: as §1

Row | Binder | phage ELISA signal ratio
22 | LAFGEWLDKEIGLAYF | 14.3

target: NXF1 203-359 LRR_1 (domain begin residue: 203, domain end residue: 359); assay: as above
Procedure, shortened: as §1

Row | Binder | phage ELISA signal ratio
23 | PNFEDYWRTAEQWHQP | 25.4
24 | FETLWARHAQGQTQVE | 22
25 | VQMWSFEQIWVEHMMG | 20.1

target: PAF1 165-376 Paf1 (domain begin residue: 165, domain end residue: 376), Q8N7H5; assay: as above
Procedure, shortened: as §1

Row | Binder | phage ELISA signal ratio
26 | WEQQWFEWTHIEGQDD | 2.51

target: NR5A2 297-541 Hormone_recep (domain begin residue: 297, domain end residue: 541), O00482; assay: as above
Procedure, shortened: as §1

Chain of NR5A2 297-541 Hormone_recep (domain begin residue: 297, domain end residue: 541), O00482 (O00482 whole entry): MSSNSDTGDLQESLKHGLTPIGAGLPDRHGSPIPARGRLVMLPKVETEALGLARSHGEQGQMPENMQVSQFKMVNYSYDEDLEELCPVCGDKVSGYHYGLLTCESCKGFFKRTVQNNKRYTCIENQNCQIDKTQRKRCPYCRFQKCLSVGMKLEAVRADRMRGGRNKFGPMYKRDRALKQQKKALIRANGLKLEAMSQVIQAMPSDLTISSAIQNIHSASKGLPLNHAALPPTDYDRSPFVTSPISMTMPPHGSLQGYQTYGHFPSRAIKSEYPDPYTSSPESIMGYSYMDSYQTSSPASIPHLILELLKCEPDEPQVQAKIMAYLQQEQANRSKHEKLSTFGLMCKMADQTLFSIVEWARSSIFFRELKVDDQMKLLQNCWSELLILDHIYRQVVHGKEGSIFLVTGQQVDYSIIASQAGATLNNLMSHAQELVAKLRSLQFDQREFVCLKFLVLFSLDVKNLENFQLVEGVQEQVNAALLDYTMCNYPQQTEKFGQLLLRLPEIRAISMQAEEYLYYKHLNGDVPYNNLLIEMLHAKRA

Row | Binder | phage ELISA signal ratio
27 | QQAQPRWWSMVLQHEW | 4.92
28 | LTMAQQFPYLWSALSN | 11.2
